Nrf2 ARE act = activates Nrf2 signaling | AID 624171 | 410,000 compounds, 0.31% hits | AREc32 ARE-luciferase reporter (MCF7-derived line), luminescence, 24 h | Potency, µM (highest dose often 46.1 µM), for inactives: at the top dose activation, most hits filed as activators; also: potency is read from the fitted curve at half-maximal effect; % of control where 0% means no effect; nearly all actives have a fitted effect of over 65% in size
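Steps: seed AREc32_Fluc cells (1000/well, 5% FBS OPTI-MEM); incubate overnight at 37 deg C; add 23 nL compound; incubate 24 hr; add Steady-Glo; hold 30 min RT; read luminescence.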
IL-2 act = activators of IL-2; IL-2 activation reporter assay, cell-based qHTS; stimulated with anti-CD3/CD4/CD28 beads; in transgenic mouse T cells; activation, % (series mostly up to about 46 µM); 360,000 compounds, 0.065% hits; in the data active = activation above about 50%; inconclusive = mostly about 30% to 49%; also: 0% is about no effect
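Unstimulated transgenic mouse T cells; 60-min compound exposure; bead-based TCR/CD4/CD28 stimulation; 18 h culture, 37 degrees C; dual fluorescence (EGFP, DsRed) plate cytometry.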
ELG1 repair inh = blocks ELG1-dependent DNA repair in HEK293T cells; Potency, µM (top dose mostly 46.1 µM), for the others: at the highest dose activity change, negative = inhibition, most hits filed as inhibitors; HEK293T ELG1-luciferase reporter, luminescence, 16 h; DNA damage induced by 5-fluorouridine; 330,000 compounds, 2.3% hits; also: potency is read from the fitted curve at half-maximal effect; % is scaled to controls: 0 for no effect and ±100 for the full control effect; nearly all actives have a fitted effect of over 55% in size
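Step one: seed 2,000 cells per well. Step two: pin-transfer compound or DMSO alongside 5-fluorouridine. Step three: incubate 16 hr, 37 °C, 5% CO2. Step four: add ONE-Glo, wait 30 min, read luminescence.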
BRCA1 expr up = increases BRCA1 expression; Potency, µM (titrated, usually from 46.1 µM), for the others: at the highest dose activation, actives largely listed as activators; 380,000 compounds, 1.1% hits; MCF7-BRCA1-FFLuc reporter, luminescence, 48 h; response scale: scaled: vehicle 0%, 10 µM genistein 100%; also: potency is read from the fitted curve at half-maximal effect; nearly all actives have a fitted effect of over 80% in size
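Quantitative HTS in MCF7 cells stably reporting BRCA1 expression via firefly luciferase. Compound treatment lasts 48 h at 37 °C in phenol-red free MEM. Activation is expressed relative to genistein at 10 microM and DMSO.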
An asterisk follows results filed as active; ? = inconclusive; nt = no result given. Sampled rows, rich in hits. Any-hit rate of the full collection: about 3.1%. Unless noted, calls follow the shape of the dose curve; as a rule, active = well fitted curve in the direction sought with a large enough effect; inconclusive = small, poorly fitted or top-dose-only effect, or another doubt; inactive = no such curve, though single readings can be large; an effect the other way counts as inactive or inconclusive.

SMILES | Nrf2 ARE act | IL-2 act | ELG1 repair inh | BRCA1 expr up
O=c1cc(CN(Cc2ccccc2)Cc2ccccc2)c2c(ccc3ccccc32)o1 | 4% | -1 | nt | -15%
CN(Cc1ccccc1)C(=O)c1ccc(NC(=O)Cc2cccc(NC(=O)C3CCN(C(=O)C4CCCC4)CC3)c2)cc1 | 0% | -1 | 10µM* | -3%
Cc1ccc(-c2noc(-c3ccc(NCc4ccco4)c([N+](=O)[O-])c3)n2)cc1 | 3% | nt | nt | 11%
COc1ccccc1N1CCN(C(=O)c2nn(-c3ccc(C)cc3)c(=O)n(C)c2=O)CC1 | 0% | nt | nt | nt
CCN1CCN(c2cc(-c3ccccc3)nc3cc(-c4cccc(F)c4)nn23)CC1 | -2% | 0 | 23µM* | -85%
O=C(CCl)N(c1ccc(Cl)cc1)c1c[nH]c2ccccc12 | -3% | -1 | 26µM* | -91%
Cc1cccc(Nc2nc(-c3ccccc3)c(C(=O)Nc3cccnc3)s2)c1 | 0% | -4 | 13µM* | -92%
O=C(CCCCn1c(=O)c2ccccc2n(CC(=O)Nc2ccc(F)cc2F)c1=O)NCCc1ccccc1 | 0% | nt | nt | -8%
O=S(=O)(Nc1nc2ccccc2nc1NCc1ccco1)c1ccc(Cl)cc1 | 8% | -1 | 0% | -40%
CCOC(=O)c1[nH]c2ccccc2c1NC(=O)c1ccc(OC(C)C)cc1 | 0% | nt | nt | -7%
CSc1ccc(CC(=O)N2CCC(n3nccc3NC(=O)C3CC3)CC2)cc1 | 0% | -2 | ? | 2.8µM*
Cc1ccc2c(c1)c(/C=C/c1cc[n+](C)cc1)c(C)n2C | -2% | 4 | ? | -69%
O=C(NCc1ccccc1Cl)c1cnc2sc(N3CCCCC3)nn2c1=O | -1% | nt | nt | nt
COc1ccc(-c2cc3nc(C)c(CCC(=O)Nc4ccc(F)cc4F)c(C)n3n2)c(OC)c1 | 0% | nt | nt | 20%
COCCNC(=S)N1CCc2cc(OC)c(OC)cc2C1COc1ccc(C(C)C)cc1 (centres undefined) | 4% | -2 | 9.2µM* | -49%
COc1ccc(N2CC(c3nc(-c4ccccc4C)no3)CC2=O)cc1Cl (centres undefined) | 7% | nt | nt | nt
CCc1ccc(CN(Cc2ccco2)c2cnc(S(C)(=O)=O)nc2C(=O)Nc2c(C)cccc2C)cc1 | 4% | nt | nt | nt
COc1cc2c(cc1OC)CN(C(=O)COc1ccc(C)c(C)c1)CC2 | -1% | 1 | 18µM* | -4%
Cc1ccc(O)c(NC(=O)CSc2n[nH]c(C)c2[N+](=O)[O-])c1 | 11µM* | -1 | ? | -43%
Cc1ccc(-n2c(SCC(=O)N3CC(=O)Nc4ccccc43)nc3ccccc3c2=O)cc1 | 3% | -1 | 18µM* | -54%
O=c1[nH]cc(CCc2ccccc2)c2ncncc12 | nt | nt | nt | 14%
COc1cc(C)ccc1OCCSc1nc2ccc(NC(=O)c3cccs3)cc2s1 | 4% | nt | nt | -25%
CCCc1cnc2c(c1SCC(=O)N1CCC(C)CC1)c(=O)n(C)c(=O)n2C | 8% | nt | nt | nt
CC1(C)Cc2nc3sc(C(=O)NCCCO)c(N)c3cc2CO1 | 5% | 2 | ? | ?
CCC(=O)N1CCc2cc(OC)c(OC)cc2C1COc1ccc(C(=O)OC)cc1 (centres undefined) | 3% | -3 | 2.6µM* | -20%
SMILES | Nrf2 ARE act | IL-2 act | ELG1 repair inh | BRCA1 expr up
CCCC(=O)N1CCc2cc(OC)c(OC)cc2C1COc1ccc(C(=O)OC)cc1 (centres undefined) | 4% | nt | nt | -22%
Cc1nc2ccn(Cc3ccccc3)c(=O)c2cc1C(=O)N1CCN(c2ccc(F)cc2)CC1 | 0% | 0 | 6.5µM* | 6%
O=C(C1CC(c2ccccc2O)=NO1)N1CCCCC1 (centres undefined) | 0% | -2 | ? | 10µM*
O=C(Nc1cccnc1)c1ccc(CSc2ccccc2)cc1 | 2% | -1 | ? | 18%
COc1ccccc1C(=O)COC(=O)c1cc(S(=O)(=O)N2CCCCC2)ccc1N1CCOCC1 | 0% | -1 | ? | -55%
O=C(O)c1cc([N+](=O)[O-])ccc1N1CCC(Cc2ccccc2)CC1 | 0% | 0 | -6% | -6%
Cc1cc(C(N)=O)c2ccccc2n1 | 0% | -3 | -13% | 16%
O=C1c2cccc3cccc(c23)C(=O)N1CC1CCN(S(=O)(=O)c2ccc(F)cc2)CC1 | 2% | 0 | 21µM* | 81%
COc1ccc(NC(=O)COc2ccccc2C#N)c(S(=O)(=O)N2CCCCC2)c1 | 2% | 0 | 21µM* | -12%
COc1ccc(CC(=O)Nc2ccc(-c3csc(C)n3)cc2)cc1 | -1% | 0 | -1% | 23%
CC(C)(C)NC(=O)C1CCC(CNS(=O)(=O)c2cccc3nsnc23)CC1 (centres undefined) | 0% | -4 | 3% | 6%
Cc1ccc(S(=O)(=O)Nc2ccccc2N=Cc2ccc([N+](=O)[O-])cc2[N+](=O)[O-])cc1 | 14µM* | -7 | nt | -37%
COc1ccc(CC(=O)Nc2cccc(SC)c2)cc1OC | 0% | -5 | 5.2µM* | -35%

Compound activity: PubChem, National Center for Advancing Translational Sciences (NCATS)
